# Assay results as given in PubChem BioAssay (NCI).
# Values joined by “and” are separate entries in the source; they are usually repeats but may differ in a detail not shown here. Equal entries are not always repeated. This is part of a sample that, as a whole, favours compounds with a hit. Of some 79,000 tested, about 15% had one in any assay. A structure can be active in one record and inactive in another. Active and inactive are the calls of the source. Cut-off read from the data, not from the text of the source: active = growth inhibition above about 70%; inactive = the rest.
# Experiment: NCI Yeast Anticancer Drug Screen. Data for the rad50 strain (AID 155);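 note: 0% = growth of vehicle-only cultures of the same strain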
# Settings: S. cerevisiae rad50 strain growth inhibition; at 50.0 µM; stronger effect = higher value
# Summary of the method: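 Growth of the mutant yeast was measured after compound exposure and referenced to vehicle-treated cultures.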
row,Compound,growth inhibition
1,NC1CCCCCCC1,4.85% (inactive) and 5.55% (inactive)
2,O=C(NS(=O)(=O)c1ccccc1)OCc1ccccc1,4.65% (inactive) and -18.1% (inactive)
3,CCCCOc1ccc2nc3cc(Cl)ccc3c(Cl)c2n1,1.85% (inactive) and -16.5% (inactive)
4,N/N=C(/C(=O)c1ccccc1)c1ccccc1,-10% (inactive) and 18% (inactive)
5,CC(=O)OC(COC(=O)c1ccccc1)C(OC(C)=O)C(OC(C)=O)C(COC(=O)c1ccccc1)OC(C)=O (stereo not drawn),3.7% (inactive) and 3.5% (inactive)
6,CCOC(=O)CNC(=O)c1ccccc1,3.7% (inactive) and -12.2% (inactive)
7,CCCCN(CCCC)CCCN,13.2% (inactive) and 9.35% (inactive)

# Experiment: NCI Yeast Anticancer Drug Screen. Data for the mec2-1 strain (AID 157)
# Settings: S. cerevisiae mec2-1 strain, at 50.0 µM, stronger effect = higher value
# Summary of the method: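 Growth inhibition is read against vehicle-treated controls after compound exposure of the mec2-1 yeast strain, which is defective in DNA damage repair or cell cycle control.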
row,Compound,growth inhibition
1,CC(=O)OCC(OC(C)=O)C(OC(C)=O)C(OC(C)=O)C(C=NN(C(C)=O)S(=O)(=O)c1ccc(/C=C2\NC(=O)N(C)C2=O)cc1)OC(C)=O (stereo not drawn),5.25% (inactive) and -9.85% (inactive)
2,O=C(O)C1C2OC(C(Br)C2Br)C1C(=O)O (stereo not drawn),15.1% (inactive) and -12.1% (inactive)
3,COc1cc2c(c(OC)c1OC)-c1ccc(OC)c(=O)cc1C([N+](C)(C)C)CC2 (stereo not drawn),12.3% (inactive) and 7.7% (inactive)
4,Cc1ccc2ccccc2[n+]1C,-7.45% (inactive) and -34.3% (inactive)
5,COc1ccc(C(O)C(NCCO)c2ccc(OC)cc2)cc1 (stereo not drawn),12.8% (inactive) and -7.35% (inactive)
6,C/C=C(\C)c1cc(=O)c2c(C)cc3c(c2o1)C(=O)c1c(O)c(C2CC(C)(N(C)C)C(O)C(C)O2)cc(C2CC(N(C)C)C(O)C(C)O2)c1C3=O (stereo not drawn),-16% (inactive) and 10.7% (inactive)
7,CCOC(=O)c1ccc(N=[N+]([O-])c2ccc(C(=O)OCC)cc2)cc1,-4.95% (inactive) and -4.3% (inactive)
8,C[N+](C)(C)CCOC(=O)c1ccccc1CBr,22.8% (inactive) and 96.6% (active)
9,CC(=O)OCC1OC(n2cnc3c(N)ncnc32)C(OC(C)=O)C1OC(C)=O (stereo not drawn),-8.9% (inactive) and -3.3% (inactive)
10,CC(=O)/C=C/C1=C(C)CCCC1(C)C,-8.35% (inactive) and -10.9% (inactive)
11,COc1ccc2c(=O)c(C)c(-c3ccccc3)oc2c1CN(C)C,-40.1% (inactive) and -38.5% (inactive)
12,Oc1ccccc1-c1nc2ccccc2o1,-10.8% (inactive) and -25.2% (inactive)
13,Cc1cn(C2CC(CCCO)C(CO)O2)c(=O)[nH]c1=O (stereo not drawn),-7% (inactive) and -5.25% (inactive)
14,N#CC1OC1c1cccc[n+]1[O-] (stereo not drawn),-7.8% (inactive) and -3.3% (inactive)
15,O=C(CCCCCCCCC(=O)NCC1(c2ccccc2)CCN(Cc2ccccc2)CC1)NCC1(c2ccccc2)CCN(Cc2ccccc2)CC1,-17.1% (inactive) and 6.25% (inactive)
16,CCCCc1ccc(OC2OC(COC(C)=O)C(OC(C)=O)C(OC(C)=O)C2OC(C)=O)cc1 (stereo not drawn),-14.3% (inactive) and 6.7% (inactive)
17,S=c1nc[nH]c2ccccc12,-4.8% (inactive) and -16.8% (inactive)
18,OC1COCOC1C1OCOCC1O (stereo not drawn),-2.7% (inactive) and -8.35% (inactive)
19,OCC(O)C(O)C(O)C(O)[C@@H](O)c1nc2ccccc2[nH]1 (stereo partly drawn),3% (inactive) and -0.15% (inactive)
20,CC(CC(=O)O)C(C(=O)O)C(=O)O (stereo not drawn),-25.9% (inactive) and 2.4% (inactive)
21,C/C(=N\NS(C)(=O)=O)C(C)(C)C,-0.2% (inactive) and 11.1% (inactive)
22,COc1cc2c(cc1OC)C(=O)C1COC(=O)C1C2 (stereo not drawn),-18.8% (inactive) and -11.5% (inactive)
23,Nc1cc(S(=O)(=O)O)ccc1Cl,-15.7% (inactive) and -2.75% (inactive)
24,COc1ccc(COC(=O)NCC(=O)NC(C)C(=O)NC(Cc2ccccc2)C(=O)OCc2ccccc2)cc1 (stereo not drawn),-10.4% (inactive) and -13.6% (inactive)
25,NCC1CCC(CN)CC1 (stereo not drawn),-40.7% (inactive) and -33.4% (inactive)
26,CCCCCC(Br)C(Br)CC(Br)C(Br)CCCCCCCC(=O)c1ccc2ccccc2c1O (stereo not drawn),-2.05% (inactive) and 0.5% (inactive)
